Outcome and AC50 data for 19 compounds are collected here from PubChem BioAssay (EPA / NIEHS).

Active and inactive are the calls of the source. How the source made its calls: active means hit-call score of the fitted dose curve at least 0.9, where 1 is the maximum; inconclusive means response in the unintended direction; inactive means score below 0.9.

For the experiment, the target named is Androgen Receptor/SRC-1 Co-activator, AR (gene 367) (UniProt P10275). Nature of the experiment: OT_AR_ARSRC1_0960: Odyssey Thera (OT) 16-hour HEK293T Protein-Complementation Assay for Androgen Receptor/SRC-1 Co-activator (AID 2283353).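 Further: actives raise the signal above DMSO so potency reflects increased AR and SRC-1 complex.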 As to the method: OT_AR_ARSRC1_0960 is a cell-based, single-readout assay that uses HEK293T, a human kidney cell line, with measurements taken at 16 hours after chemical dosing in a 384-well plate.OT_AR_ARSRC1_0960 is one of one assay component(s) measured or calculated from the OT_AR_ARSRC1_0960 assay. It is designed to make measurements of protein fragment complementation, a form of binding reporter, as detected with fluorescence intensity signals by Protein-fragment Complementation technology.Data from the assay component OT_AR_ARSRC1_0960 was analyzed into 1 assay endpoint. This assay endpoint, OT_AR_ARSRC1_0960, was analyzed in the positive analysis fitting direction relative to DMSO as the negative control and baseline of activity. Using a type of binding reporter, measures of receptor for gain-of-signal activity can be used to understand the binding at the pathway-level as they relate to the gene AR. Furthermore, this assay endpoint can be referred to as a primary readout, because the performed assay has only produced 1 assay endpoint. To generalize the intended target to other relatable targets, this assay endpoint is annotated to the nuclear receptor intended target family, where the subfamily is steroidal.
Androgen Receptor/SRC-1 Co-activator, AR (gene 367), sequence (P10275 whole entry, looked up, the tested form may be a part): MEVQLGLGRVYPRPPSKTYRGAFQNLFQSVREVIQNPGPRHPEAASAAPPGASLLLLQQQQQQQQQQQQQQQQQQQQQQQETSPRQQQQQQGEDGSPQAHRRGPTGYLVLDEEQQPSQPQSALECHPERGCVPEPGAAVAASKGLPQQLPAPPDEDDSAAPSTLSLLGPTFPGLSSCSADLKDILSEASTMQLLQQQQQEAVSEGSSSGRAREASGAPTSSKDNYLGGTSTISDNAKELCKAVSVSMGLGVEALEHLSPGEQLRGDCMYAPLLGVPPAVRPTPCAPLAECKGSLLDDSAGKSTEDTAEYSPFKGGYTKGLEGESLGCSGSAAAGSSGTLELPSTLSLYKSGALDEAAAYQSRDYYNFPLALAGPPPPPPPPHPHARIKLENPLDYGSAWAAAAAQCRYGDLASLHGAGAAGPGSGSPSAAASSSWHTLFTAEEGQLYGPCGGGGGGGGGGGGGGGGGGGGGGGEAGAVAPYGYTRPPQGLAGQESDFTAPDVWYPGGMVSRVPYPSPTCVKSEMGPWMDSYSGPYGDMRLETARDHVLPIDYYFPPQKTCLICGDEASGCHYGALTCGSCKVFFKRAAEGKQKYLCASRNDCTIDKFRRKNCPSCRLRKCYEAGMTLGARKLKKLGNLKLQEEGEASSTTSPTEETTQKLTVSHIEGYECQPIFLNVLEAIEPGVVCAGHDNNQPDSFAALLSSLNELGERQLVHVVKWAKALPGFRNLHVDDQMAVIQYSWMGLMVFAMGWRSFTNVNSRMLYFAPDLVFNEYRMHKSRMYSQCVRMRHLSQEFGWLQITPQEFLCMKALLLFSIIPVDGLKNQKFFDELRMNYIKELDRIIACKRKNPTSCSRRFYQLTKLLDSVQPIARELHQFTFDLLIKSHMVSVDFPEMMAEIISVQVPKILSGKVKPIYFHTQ
Protein-fragment complementation assay, or PCA, is a method for the identification and quantification of protein-protein interactions. In the PCA, the proteins of interest ("bait" and "prey") are each covalently linked to fragments of a third protein (e.g. DHFR, which acts as a "reporter"). Interaction between the bait and the prey proteins brings the fragments of the reporter protein in close proximity to allow them to form a functional reporter protein whose activity can be measured. The OT AR / SRC-1 assay assessed androgen receptor chemical interactions using a rapidly maturing, intensely fluorescent mutant of YFP known as Venus, rationally dissected into two separate fragments. […] Fusion constructs were transfected into HEK293T cells with a (Gly4Ser)2 linker between the AR/SRC-1 and YFP fragment genes to facilitate complementation when interacting proteins bring fragments into close proximity. The construct is stably expressed in HEK293T cells. […] Images were acquired on an Evotec Opera at 2 wavelengths (488 and 635nm), and the ratio of fluorescence in the nucleus relative to fluorescence in the cytoplasm (N/C Ratio) in the 488nm channel was calculated for a minimum of 400 cells per image. Both agonists and antagonists of the AR receptor induce nuclear translocation to varying degrees. […] The OT AR/SRC-1 assay was also run for 16 hours (see description for OT_AR_ARSRC1_0960).
`CCCSP(=O)(OCC)SCCC`: the call was inactive.

As for `COc1ccc(C(=CC(=O)N2CCOCC2)c2ccc(Cl)cc2)cc1OC`, the compound was called inactive.

For `Cc1nn(-c2cc(NS(C)(=O)=O)c(Cl)cc2Cl)c(=O)n1C(F)F`, the call was inactive.

On to `O=c1ccc(=O)[nH][nH]1`, for which the compound was classed as inactive.

As to `CCCOc1nn(C(=O)NS(=O)(=O)c2ccccc2C(=O)OC)c(=O)n1C`, the compound was called inactive.

Turning to `CCOC(=O)COc1cc(-c2nn(C)c(OC(F)F)c2Cl)c(F)cc1Cl`, the outcome was inactive.

For the compound `CNC(=O)ON=C(SC)C(=O)N(C)C`, the compound was classed as inactive.

Regarding `Nc1c(Cl)cc([N+](=O)[O-])cc1Cl`, the compound was called inactive.

As for `CC(COc1ccc(Oc2ccccc2)cc1)Oc1ccccn1` (centres undefined), the call was inactive.

In the case of `CCC(=O)Nc1ccc(Cl)c(Cl)c1`, the compound was called inactive.

What is called AC50 is the concentration giving half of the maximal activity seen. Consider `COP(=O)(OC)OC(Br)C(Cl)(Cl)Br` (centres undefined), for which the concentration at half-maximal activity (AC50) is 32.5 µM (active).

For the compound `COP(=O)(OC)SCn1c(=O)oc2cc(Cl)cnc21`, the concentration at half-maximal activity (AC50) is 57.8 µM (active).

As for `CCCCOC(=O)c1ccccc1C(=O)O`, the compound was called inactive.

As to `N#CSCSC#N`, the AC50 is 15.5 µM (active).

Take `C=C(C)[C@H]1Cc2c(ccc3c2O[C@@H]2COc4cc(OC)c(OC)cc4[C@@H]2C3=O)O1`: the concentration at half-maximal activity (AC50) is 0.088 µM (active).

With `CCc1cccc(CC)c1N(COC)C(=O)CCl`, the concentration at half-maximal activity (AC50) is 32 µM (active).

`CCOP(=O)(NC(C)C)Oc1ccc(SC)c(C)c1` (centres undefined): the result was inactive.

`CC(C)=CC1C(C(=O)OCN2C(=O)C3=C(CCCC3)C2=O)C1(C)C` (centres undefined): the AC50 is 78.6 µM (active).

Consider `C[N+]1(C)CCCCC1`, for which the compound was classed as inactive.
